From PubChem BioAssay (EPA / NIEHS)
Active and inactive are the calls of the source. Rule for the calls: active = hit-call score of the fitted dose curve at least 0.9, where 1 is the maximum; inactive = score below 0.9.

What was measured:
[1] = read-out: Urokinase-type plasminogen activator receptor (uPAR), PLAUR (gene 5329); assay: BSK_4H_uPAR: BioMAP Diversity Plus: 4H Assay for Urokinase-type plasminogen activator receptor (uPAR) Biomarker Activity (AID 2283030); conditions: primary human endothelial cells (HUVEC); actives raise or lower the signal
In short: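 uPAR level read by ELISA on HUVEC cultures (BioMAP 4H) 24 h post-dosing, analyzed for gain or loss relative to DMSO. Parallel SRB staining assessed overt cytotoxicity.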

[2] = read-out: Vascular endothelial growth factor receptor 2 (Homo sapiens) (UniProt P35968); assay: BSK_4H_VEGFRII: BioMAP Diversity Plus: 4H Assay for Vascular endothelial growth factor receptor 2 (VEGFR2) Biomarker Activity (AID 2283031); conditions: primary human endothelial cells (HUVEC); actives raise or lower the signal;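 for AC50: cell-surface VEGFR2 protein level quantified by ELISA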
In short: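 Measured by ELISA after 24 h of compound treatment: VEGFR2 on primary human umbilical vein endothelial cells, fitted in both directions relative to DMSO. Parallel cultures received SRB staining (560 nm) for overt cytotoxicity.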

[3] = read-out: Human Leukocyte Antigen - DR isotype (HLADR), HLA-DRA (gene 3122); assay: BSK_BE3C_HLADR: BioMAP Diversity Plus: BE3C Assay for Human Leukocyte Antigen - DR isotype (HLADR) Biomarker Activity (AID 2283032); conditions: primary human bronchial epithelial cells; actives raise or lower the signal
In short: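 Signal came from an ELISA for HLA-DR in human bronchial epithelial primary cells harvested 24 h after treatment; gain- and loss-of-signal fitting used DMSO controls as reference.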

[4] = read-out: Vascular cell adhesion molecule 1 (VCAM1), VCAM1 (gene 7412); assay: BSK_4H_VCAM1: BioMAP Diversity Plus: 4H Assay for Vascular cell adhesion molecule 1 (VCAM1) Biomarker Activity (AID 2283033); conditions: primary human endothelial cells (HUVEC); actives raise or lower the signal
In short: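 Endpoint derived from bidirectional fitting against DMSO controls of VCAM-1 ELISA signal in umbilical vein endothelial cells sampled at 24 h following treatment.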

[5] = read-out: Interferon-gamma inducible Protein 10 (IP10), CXCL10 (gene 3627); assay: BSK_BE3C_IP10: BioMAP Diversity Plus: BE3C Assay for Interferon-gamma inducible Protein 10 (IP10) Biomarker Activity (AID 2283034); conditions: primary human bronchial epithelial cells; actives raise or lower the signal
In short: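 Using primary human bronchial epithelial cultures, the assay captures IP-10 by ELISA one day (24 h) after exposure. Parallel SRB staining of total protein flags overt cytotoxicity. Fits run bidirectionally relative to DMSO.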

[6] = read-out: Monokine induced gamma interferon (MIG), CXCL9 (gene 4283); assay: BSK_BE3C_MIG: BioMAP Diversity Plus: BE3C Assay for Monokine induced gamma interferon (MIG) Biomarker Activity (AID 2283035); conditions: primary human bronchial epithelial cells; actives raise or lower the signal;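 note: MIG protein measured by ELISA in BE3C cultures after 24 h of dosing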
In short: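 MIG level was determined by ELISA after 24 h chemical treatment of primary human bronchial epithelial cells. Values were fitted bidirectionally with DMSO as the negative control and activity baseline.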

[7] = read-out: Transforming growth factor beta 1 (TGFb1), TGFB1 (gene 7040); assay: BSK_BE3C_TGFb1: BioMAP Diversity Plus: BE3C Assay for Transforming growth factor beta 1 (TGFb1) Biomarker Activity (AID 2283036;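 note: TGF-b1 protein level measured by ELISA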); conditions: primary human bronchial epithelial cells; actives raise or lower the signal
In short: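 In this human primary bronchial epithelial system, an ELISA quantified TGF-b1 one day after dosing. Endpoint changes in either direction were fitted relative to DMSO.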

[8] = read-out: Plasminogen activator inhibitor-1 (PAI1), SERPINE1 (gene 5054); assay: BSK_BE3C_PAI1: BioMAP Diversity Plus: BE3C Assay for Plasminogen activator inhibitor-1 (PAI1) Biomarker Activity (AID 2283037); conditions: primary human bronchial epithelial cells; actives raise or lower the signal
In short: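 PAI-1 biomarker levels in treated human bronchial epithelial cells are determined by ELISA at 24 h. Both increases and decreases relative to DMSO are fitted.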

[9] = read-out: urokinase plasminogen activator (uPA), PLAU (gene 5328); assay: BSK_BE3C_uPA: BioMAP Diversity Plus: BE3C Assay for urokinase plasminogen activator (uPA) Biomarker Activity (AID 2283038); conditions: primary human bronchial epithelial cells; actives raise or lower the signal
In short: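 ELISA for uPA on human primary bronchial epithelial cultures 24 h post-treatment, gain or loss against DMSO. Parallel SRB staining (0.1% after 10% TCA fixation, 560 nm) assessed overt cytotoxicity.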

[10] = read-out: Interleukin-6 (IL6), IL6 (gene 3569); assay: BSK_CASM3C_IL6: BioMAP Diversity Plus: CASM3C Assay for Interleukin-6 (IL6) Biomarker Activity for (AID 2283040); conditions: primary human coronary artery smooth muscle cells; actives raise or lower the signal
[11] = read-out: Tissue plasminogen activator (tPA), PLAT (gene 5327); assay: BSK_BE3C_tPA: BioMAP Diversity Plus: BE3C Assay for Tissue plasminogen activator (tPA) Biomarker Activity (AID 2283041); conditions: primary human bronchial epithelial cells; actives raise or lower the signal
In short: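 Bidirectional curve fitting relative to DMSO defined activity, with tPA detected by ELISA in chemically treated human bronchial epithelial primary cells at 24 hours.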

[12] = read-out: Interleukin-8 (IL8), CXCL8 (gene 3576); assay: BSK_CASM3C_IL8: BioMAP Diversity Plus: CASM3C Assay for Interleukin-8 (IL8) Biomarker Activity (AID 2283042); conditions: primary human coronary artery smooth muscle cells; actives raise or lower the signal;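 note: IL-8 protein level quantified by ELISA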
[13] = read-out: Human Leukocyte Antigen - DR isotype (HLADR), HLA-DRA (gene 3122); assay: BSK_CASM3C_HLADR: BioMAP Diversity Plus: CASM3C Assay for Human Leukocyte Antigen - DR isotype (HLADR) Biomarker Activity (AID 2283043); conditions: primary human coronary artery smooth muscle cells; actives raise or lower the signal;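 note: cell-surface HLA-DR protein level quantified by ELISA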
[14] = read-out: Macrophage colony-stimulating factor (MCSF), CSF1 (gene 1435); assay: BSK_CASM3C_MCSF: BioMAP Diversity Plus: CASM3C Assay for Macrophage colony-stimulating factor (MCSF) Biomarker Activity (AID 2283044); conditions: primary human coronary artery smooth muscle cells; actives raise or lower the signal;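 note: M-CSF protein amount quantified by ELISA after 24 h exposure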
[15] = read-out: Low-density lipoprotein receptor (LDLR), LDLR (gene 3949); assay: BSK_CASM3C_LDLR: BioMAP Diversity Plus: CASM3C Assay for Low-density lipoprotein receptor (LDLR) Biomarker Activity (AID 2283045); conditions: primary human coronary artery smooth muscle cells; actives raise or lower the signal;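 note: LDLR protein level on the cell surface quantified by ELISA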
[16] = read-out: Monocyte Chemoattractant Protein-1 (MCP1), CCL2 (gene 6347); assay: BSK_CASM3C_MCP1: BioMAP Diversity Plus: CASM3C Assay for Monocyte Chemoattractant Protein-1 (MCP1) Biomarker Activity (AID 2283046); conditions: primary human coronary artery smooth muscle cells; actives raise or lower the signal;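 note: MCP-1 level quantified by ELISA 24 h after dosing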
[17] = BSK_CASM3C_Proliferation: Cell Proliferation Assessment in the BioMAP Diversity Plus: CASM3C Assay (AID 2283047); conditions: primary human coronary artery smooth muscle cells;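 note: sulforhodamine B total protein stain as relative cell number at 560 nm; sub-confluent cells exposed 48 h before staining; fitted both ways against DMSO so gain or loss of cell number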
[18] = read-out: Monokine induced gamma interferon (MIG), CXCL9 (gene 4283); assay: BSK_CASM3C_MIG: BioMAP Diversity Plus: CASM3C Assay for Monokine induced gamma interferon (MIG) Biomarker Activity (AID 2283048); conditions: primary human coronary artery smooth muscle cells; actives raise or lower the signal;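 note: MIG protein level measured by ELISA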
[19] = read-out: serum amyloid A (SAA), SAA1 (gene 6288); assay: BSK_CASM3C_SAA: BioMAP Diversity Plus: CASM3C Assay for serum amyloid A (SAA) Biomarker Activity (AID 2283049); conditions: primary human coronary artery smooth muscle cells; actives raise or lower the signal;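 note: SAA protein level quantified by ELISA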

Measured: AC50

CCCSP(=O)(OCC)Oc1ccc(Br)cc1Cl (centres undefined)
active: [3] 32.1 µM | [4] 29.8 µM | [5] 29.1 µM | [10] 23 µM | [11] 13.4 µM | [17] 32.1 µM
inactive: all other assays above

CCOP(=S)(OCC)Oc1ccc([N+](=O)[O-])cc1
inactive: all assays above

Cc1nn(-c2cc(NS(C)(=O)=O)c(Cl)cc2Cl)c(=O)n1C(F)F
inactive: all assays above

CNC(=O)ON=C(C)SC
inactive: all assays above

CC(C)N(C(=O)SCC(Cl)=C(Cl)Cl)C(C)C
active: [1] 31.4 µM | [2] 31.1 µM | [4] 33.1 µM | [14] 34.4 µM | [17] 37.1 µM
inactive: all other assays above

CC(COc1ccc(Oc2ccccc2)cc1)Oc1ccccn1 (centres undefined)
active: [9] 17.8 µM | [17] 31.8 µM
inactive: all other assays above
